Measurements reported in PubChem BioAssay AID2283134 (EPA ToxCast).
Records with an inconclusive call do not appear. Active and inactive are the calls of the source. How the source made its calls: active means hit-call score of the fitted dose curve at least 0.9, where 1 is the maximum; inconclusive means response in the unintended direction; inactive means score below 0.9.

The compounds below were run against human Checkpoint Kinase 1 (CHK1), CHEK1 (gene 1111) (UniProt O14757) (assay: NVS_ENZ_hCHK1: NovaScreen (NVS) Enzymatic Assay for human Checkpoint Kinase 1 (CHK1)).
Sequence of human Checkpoint Kinase 1 (CHK1), CHEK1 (gene 1111) (O14757 whole entry, looked up): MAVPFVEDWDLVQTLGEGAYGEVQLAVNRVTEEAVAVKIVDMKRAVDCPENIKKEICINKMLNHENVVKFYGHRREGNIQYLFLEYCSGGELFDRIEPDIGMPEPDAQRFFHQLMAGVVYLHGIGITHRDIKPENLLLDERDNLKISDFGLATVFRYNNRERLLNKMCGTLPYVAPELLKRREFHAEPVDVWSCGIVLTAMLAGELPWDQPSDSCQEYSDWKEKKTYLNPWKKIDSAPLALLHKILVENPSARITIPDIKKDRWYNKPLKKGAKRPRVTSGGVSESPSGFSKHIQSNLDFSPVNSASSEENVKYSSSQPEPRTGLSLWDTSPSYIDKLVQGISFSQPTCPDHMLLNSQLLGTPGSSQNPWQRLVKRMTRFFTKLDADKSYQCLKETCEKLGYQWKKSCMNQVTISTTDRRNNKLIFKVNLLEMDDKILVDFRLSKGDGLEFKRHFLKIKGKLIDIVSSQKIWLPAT
Experimental: NVS_ENZ_hCHK1 is a biochemical, single-readout assay that uses extracted gene-proteins in a cell-free assay. Measurements were taken 1 hour after chemical dosing in a 96-well plate.NVS_ENZ_hCHK1 is one of one assay component(s) measured or calculated from the NVS_ENZ_hCHK1 assay. It is designed to make measurements of enzyme activity, a form of enzyme reporter, as detected with fluorescence intensity signals by Fluorescence and electrophoretic mobility shift technology.Data from the assay component NVS_ENZ_hCHK1 was analyzed into 1 assay endpoint. This assay endpoint, NVS_ENZ_hCHK1, was analyzed in the positive analysis fitting direction relative to DMSO as the negative control and baseline of activity. Using a type of enzyme reporter, loss-of-signal activity can be used to understand changes in the enzymatic activity as they relate to the gene CHEK1. Furthermore, this assay endpoint can be referred to as a primary readout, because this assay has produced multiple assay endpoints where this one serves a enzymatic activity function. To generalize the intended target to other relatable targets, this assay endpoint is annotated to the kinase intended target family, where the subfamily is serine/threonine kinase. […]
In the case of `N#Cc1c(Cl)c(Cl)c(Cl)c(C#N)c1Cl`, the outcome is reported as “inactive”.
